From PubChem BioAssay (Tox21) come the findings set out here.

Records with an inconclusive call do not appear. Values without a mark were called inactive. Calls of active or inactive are those of the source. Calls come from the whole dose curve; as a rule, active = well fitted cell-killing curve with a large enough effect in the repeat runs; inconclusive = weak or mixed curves, or effect the other way; inactive = flat fitted curve, though single readings scatter.
% is set by controls: 0 for no effect and ±100 for the full control effect; potency is the fitted concentration of half-maximal effect.

The experiment in a line: qHTS RealTime-Glo MT Cell Viability Assay in HEK293 cells - 32 hour (AID 1224868). For activity change, negative = cytotoxic: top concentration of the series differs between compounds. Note: nearly all actives have a fitted effect of over 50% in size. The following applies: RealTime-Glo luminescence; series mostly up to 76.8 µM; activity change, negative = cytotoxic: at the top concentration. The source says:
National Center for Advancing Translational Sciences [NCATS]
NIH Chemical Genomics Center [NCGC]
U.S. Environmental Protection Agency [EPA]
National Institutes of Environmental Health Sciences [NIEHS]
National Toxicology Program [NTP]
U.S. Food and Drug Administration [FDA]
Measure of cell viability is critical in the cell-base assay. Analysis of cell viability is necessary for the characterization of cell responses to cytotoxic drugs and environmental stress. A RealTime-Glo MT Cell Viability Assay to monitor cell viability in real time of continues cell culture during 40 hours of compound treatment was used to screen Tox21 10K library compounds in Hek293 cells. The RealTime-Glo MT Cell Viability Assay is a nonlytic, homogeneous, bioluminescent method to measure cell viability in real time using a simple, plate-based method. The assay involves adding NanoLuc luciferase and a cell-permeant prosubstrate to cells in culture. Viable cells reduce the proprietary prosubstrate to generate a substrate for NanoLuc luciferase. This substrate diffuses from cells into the surrounding culture medium, where it is rapidly used by the NanoLuc Enzyme to produce a luminescent signal. The signal correlates with the number of viable cells, making the assay well suited for cytotoxicity studies.
Tox21 Assay Protocol Summary:
The mixture of Hek293 cell suspension and reagents were dispensed at 600cells/6 ul/well in 1536-well tissue culture treated black solid bottom plates using a Multidrop dispenser. After the assay plates were incubated at a 37 C/5% CO2 incubator for 5 hours, 23 nL of compounds dissolved in DMSO, positive and negative controls was transferred to the assay plate by a pintool work station. The plates were incubated at 37 C for 40 hours. The luminescence intensity were measured at 0h, 8h, 16h, 24h, 32h and 40h time points using ViewLux plate reader during compound treatment.
With `CC1(C)[C@@H](OC(=O)CCC(=O)O)CC[C@]2(C)[C@H]3C(=O)C=C4[C@@H]5C[C@@](C)(C(=O)O)CC[C@]5(C)CC[C@@]4(C)[C@]3(C)CC[C@@H]12`, the “activity change, negative = cytotoxic” value was 10.1% [at 35.3 µM].

Take `CC(C)=CCC/C(C)=C/CC/C(C)=C/C(=O)OCC(=O)[C@@]1(O)CC[C@H]2[C@@H]3CCC4=CC(=O)C=C[C@]4(C)[C@H]3[C@@H](O)C[C@@]21C`: the Potency is 4.77 µM (active).

Regarding `NNC(=O)CP(=O)(c1ccccc1)c1ccccc1`, the “activity change, negative = cytotoxic” value was -4.06% [at 35.3 µM].

On to `CN1CCCC(n2nc(Cc3ccc(Cl)cc3)c3ccccc3c2=O)CC1` (stereo not given), for which the Potency is 9.52 µM (active).

`C[C@@H](CN(C)C)CN1c2ccccc2Sc2ccccc21`: the Potency was 21.3 µM (active).

As to `CN1C(=O)OC(C)(C)C1=O`, the “activity change, negative = cytotoxic” value is 3.39%.

For `CC(C)=CC(=O)C=C(C)C`, the “activity change, negative = cytotoxic” value was 8.53%.

For `O=C1c2ccccc2C(=O)c2c(O)c(O)cc(O)c21`, the “activity change, negative = cytotoxic” value was 7.44%.

On to `CO/N=C(/C(=O)N[C@@H]1C(=O)N2C(C(=O)O)=C(COC(N)=O)CS[C@H]12)c1ccco1`, for which the “activity change, negative = cytotoxic” value was 2.45%.

For the compound `CCOC(=O)c1ccc(OCCN2C[C@H](O)[C@@H](O)[C@H](O)[C@H]2CO)cc1`, the “activity change, negative = cytotoxic” value is 0.523% [at 35.3 µM].

Turning to `CCCCCCCCC(CCCCCC)C(=O)O` (stereo not given), the “activity change, negative = cytotoxic” value was -0.5%.

Consider `O=C(OCC(O)CO)c1ccccc1Nc1ccnc2cc(Cl)ccc12` (stereo not given), for which the Potency was 8.49 µM (active).

Consider `c1ccc(C[n+]2cccc3ccccc32)cc1`, for which the “activity change, negative = cytotoxic” value was -29.6%.

As for `CCc1ccccc1`, the “activity change, negative = cytotoxic” value is 8.89%.

On to `CC(C)C=O`, for which the “activity change, negative = cytotoxic” value is -0.0405%.

As to `CC1CC(OC(=O)C(O)c2ccccc2)CC(C)(C)N1C` (stereo not given), the “activity change, negative = cytotoxic” value was 0.142% [at 35.3 µM].

Take `O=c1c(O)c(-c2ccc(O)cc2)oc2cc(O)cc(O)c12`: the “activity change, negative = cytotoxic” value was -26.1% [at 35.3 µM].

For the compound `O=C1Cc2ccccc2N1c1c(Cl)cccc1Cl`, the Potency was 24.5 µM (active).

For the compound `Cc1cc(=O)c2c(O)c3c(O)cc(=O)c4c3c3c(cc(O)c1c23)C(C)(C)C=4O`, the Potency is 1.17 µM (active).

For `C=C1C[C@@]23CC[C@H]4[C@@](C)(CCC[C@@]4(C)C(=O)O[C@@H]4O[C@H](CO)[C@@H](O)[C@H](O)[C@H]4O)[C@@H]2CC[C@]1(O[C@@H]1O[C@H](CO)[C@@H](O)[C@H](O[C@@H]2O[C@H](CO)[C@@H](O)[C@H](O)[C@H]2O)[C@H]1O[C@@H]1O[C@H](CO)[C@@H](O)[C@H](O)[C@H]1O)C3`, the “activity change, negative = cytotoxic” value is 1.71%.

Consider `C[C@@H]1CN(CCCn2c3ccccc3c3ccccc32)C[C@H](C)N1`, for which the Potency was 26.8 µM (active).

In the case of `Brc1cc(Br)c(Oc2cc(Br)c(Br)cc2Br)cc1Br`, the “activity change, negative = cytotoxic” value was -4.64% [at 35.3 µM].

As to `CC[N+](CC)(CCNC(=O)C(=O)NCC[N+](CC)(CC)Cc1ccccc1Cl)Cc1ccccc1Cl`, the “activity change, negative = cytotoxic” value was 0.0458% [at 35.3 µM].

For the compound `OC[C@H]1O[C@@H](n2cnc3c(=S)nc[nH]c32)[C@H](O)[C@@H]1O`, the Potency was 21.3 µM (active).

With `Nc1ncnc2c1ncn2[C@H]1CC[C@@H](CO)O1`, the “activity change, negative = cytotoxic” value is 22.6%.

Take `NC(=O)c1ccncc1`: the “activity change, negative = cytotoxic” value is 4.86%.

In the case of `COC(=O)C1=C(C)NC(C)=C(C(=O)O[C@@H]2CCCN(Cc3ccccc3)C2)[C@@H]1c1cccc([N+](=O)[O-])c1`, the “activity change, negative = cytotoxic” value was -28.9% [at 35.3 µM].

As to `C[C@H]1C[C@H](O)c2ccsc2S1(=O)=O`, the “activity change, negative = cytotoxic” value was 3.88% [at 35.3 µM].

Turning to `O=C(CCc1ccc(O)cc1)c1c(O)cc(O)cc1O`, the Potency is 39.8 µM (active).

Regarding `Cc1[nH]cnc1CN1CCc2c(c3ccccc3n2C)C1=O`, the “activity change, negative = cytotoxic” value is -22.6% [at 35.3 µM].

Regarding `O=C1c2ccccc2C(=O)C1c1nc2ccccc2c(Br)c1O`, the “activity change, negative = cytotoxic” value is 17.2%.

In the case of `CC(C)(C)C(=O)C(=O)O`, the “activity change, negative = cytotoxic” value was -0.701%.

Consider `C=CC(=O)[O-].C=CC(=O)[O-].[Zn+2]`, for which the “activity change, negative = cytotoxic” value was -1.19%.

Consider `OC(CCN1CCCC1)(c1ccccc1)C1CCCCC1` (stereo not given), for which the “activity change, negative = cytotoxic” value was -6.89% [at 35.3 µM].

Take `CC(C)(c1ccccc1)c1ccccc1`: the “activity change, negative = cytotoxic” value was -13.5%.

Consider `CCCCCCCCN`, for which the “activity change, negative = cytotoxic” value is 0.24%.

As to `COc1cc(Nc2c(C#N)cnc3cc(OCCCN4CCN(C)CC4)c(OC)cc23)c(Cl)cc1Cl`, the Potency is 8.49 µM (active).

Consider `CCC1(CO)COCOC1`, for which the “activity change, negative = cytotoxic” value is -9.46%.

For `O=C=Nc1ccc(Cl)c(Cl)c1`, the “activity change, negative = cytotoxic” value was -8.7%.

Turning to `CCOc1ccc(Cc2nccc3cc(OCC)c(OCC)cc23)cc1OCC`, the Potency was 6.01 µM (active).
